Experimental data taken from PubChem BioAssay (NCI).
The panel holds about 83,000 compounds, 20% with a hit somewhere; the sample as a whole holds those more often.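 Treatment: one concentration, 48 hours, 96-well format. Scoring: percent growth, with anything below 10 considered active.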 The source made the active and inactive calls.

Experiments:
Assay in all cases: NCI-60 one-dose screen, 48 h (100 = growth as untreated, 0 = no growth, -100 = all killed)
Conditions in all cases: 10 µM unless noted
DU-145 prostate = system: DU-145 prostate
K-562 leukemia = system: K-562 leukemia
MALME-3M melanoma = system: MALME-3M melanoma
MDA-MB-231 breast = system: MDA-MB-231 breast
RXF 393 renal = system: RXF 393 renal
SF-268 CNS = system: SF-268 CNS
SF-295 CNS = system: SF-295 CNS
SF-539 CNS = system: SF-539 CNS
UACC-257 melanoma = system: UACC-257 melanoma
M14 melanoma = system: M14 melanoma

Measured: growth

CCc1cc2c(cc1N1CCC(N3CCOCC3)CC1)C(C)(C)c1[nH]c3cc(C#N)ccc3c1C2=O
active: K-562 leukemia 2.08% | MALME-3M melanoma -27.4% | MDA-MB-231 breast -7.59% | RXF 393 renal -1.05% | SF-268 CNS -2.19% | SF-295 CNS -3.18% | SF-539 CNS -71.8% | UACC-257 melanoma -20% | M14 melanoma -26.1%
inactive: DU-145 prostate 10.1%

CC(C)[C@@H]1CC[C@@H]2[C@@H]1[C@H](OC(=O)/C=C/c1ccccc1)[C@]1(C(C)C)C[C@@H](OC(=O)CO)[C@@]2(C)O1
inactive: DU-145 prostate 86% | K-562 leukemia 78.3% | MALME-3M melanoma 80.3% | MDA-MB-231 breast 77.7% | RXF 393 renal 23.4% | SF-268 CNS 56.8% | SF-295 CNS 92.2% | SF-539 CNS 97.1% | UACC-257 melanoma 84.1% | M14 melanoma 95.8%

COc1ccc(F)c(F)c1C(=O)c1cnc(NC2CCN(S(C)(=O)=O)CC2)nc1N
active: K-562 leukemia 5.89% | MALME-3M melanoma -28.3% | MDA-MB-231 breast 2.97% | RXF 393 renal -62% | SF-268 CNS 6.42% | SF-295 CNS 8.69% | SF-539 CNS -33.8% | UACC-257 melanoma -28% | M14 melanoma -23.6%
inactive: DU-145 prostate 10.3%

Cc1cc(C2(c3ccc(O)c(C)c3)OS(=O)(=O)c3ccccc32)ccc1O
inactive: DU-145 prostate 122% | K-562 leukemia 104% | MALME-3M melanoma 91.7% | MDA-MB-231 breast 102% | RXF 393 renal 98.5% | SF-268 CNS 112% | SF-295 CNS 105% | SF-539 CNS 99% | UACC-257 melanoma 100% | M14 melanoma 99.9%

C/C(=C(/c1ccc(Cl)cc1)c1ccc(OCCN2CCCCCC2)cc1)c1ccccc1
inactive: DU-145 prostate 83.5% | K-562 leukemia 22.7% | MALME-3M melanoma 81.7% | MDA-MB-231 breast 86.9% | RXF 393 renal 81.4% | SF-268 CNS 93% | SF-295 CNS 86.4% | SF-539 CNS 72.4% | UACC-257 melanoma 92.2% | M14 melanoma 81.4%

CC(C)NC[C@@H](C(=O)N1CCN(c2ncnc3c2[C@H](C)C[C@H]3O)CC1)c1ccc(Cl)cc1
active: RXF 393 renal -24.8% | SF-539 CNS 2.83%
inactive: DU-145 prostate 67.8% | K-562 leukemia 64.7% | MALME-3M melanoma 60.1% | MDA-MB-231 breast 87.6% | SF-268 CNS 57.7% | SF-295 CNS 19.9% | UACC-257 melanoma 42.8% | M14 melanoma 69.9%

COc1cc2nccc(Oc3ccc(NC(=O)C4(C(=O)Nc5ccc(F)cc5)CC4)cc3)c2cc1OC
active: K-562 leukemia 0.49% | MALME-3M melanoma 0.11% | MDA-MB-231 breast 4.99% | RXF 393 renal -25.5% | SF-295 CNS -8.99% | SF-539 CNS -10.2% | UACC-257 melanoma -12.6% | M14 melanoma -11.6%
inactive: DU-145 prostate 27.3% | SF-268 CNS 34%

Oc1ccc(C(c2ccc(O)cc2)C(Cl)(Cl)Cl)cc1
inactive: DU-145 prostate 109% | K-562 leukemia 79.7% | MALME-3M melanoma 134% | MDA-MB-231 breast 98.2% | RXF 393 renal 101% | SF-268 CNS 96.9% | SF-295 CNS 96.1% | SF-539 CNS 99.9% | UACC-257 melanoma 119% | M14 melanoma 105%

COC(=O)CNC(=O)[C@@H](OC)[C@@H]1Cc2cc3cc(OC4CC(OC5CC(O)C(O)C(C)O5)C(O)C(C)O4)c(C)c(O)c3c(O)c2C(=O)[C@H]1OC1CC(OC2CC(OC3CC(C)(O)C(O)C(C)O3)C(O)C(C)O2)C(O)C(C)O1 (stereo not given in full)
inactive: DU-145 prostate 17.2% | K-562 leukemia 10.2% | MDA-MB-231 breast 21.5% | SF-268 CNS 21.1%
active: MALME-3M melanoma -35.3% | RXF 393 renal -75.4% | SF-295 CNS 6.85% | SF-539 CNS -28.7% | UACC-257 melanoma 6.03% | M14 melanoma -32.1%

O=C1NC(=O)[C@@H](c2cn3c4c(cccc24)CCC3)[C@@H]1c1c[nH]c2ccccc12
active: K-562 leukemia 9.6% | RXF 393 renal 6.54% | SF-539 CNS -17.3% | M14 melanoma 8.08%
inactive: DU-145 prostate 15% | MALME-3M melanoma 59.7% | MDA-MB-231 breast 34.1% | SF-268 CNS 34.2% | SF-295 CNS 19.2% | UACC-257 melanoma 38.5%

COc1cc(Nc2ncc(F)c(Nc3ccc4c(n3)N(COP(=O)(O)O)C(=O)C(C)(C)O4)n2)cc(OC)c1OC
inactive: DU-145 prostate 30.9% | K-562 leukemia 32.3% | MALME-3M melanoma 53.1% | MDA-MB-231 breast 15.9% | SF-295 CNS 15.5% | UACC-257 melanoma 66.2% | M14 melanoma 39%
active: RXF 393 renal -79.9% | SF-268 CNS 7.3% | SF-539 CNS -70.1%

O=C1NC(=O)/C(=C/c2ccc3nccc(-c4ccncc4)c3c2)S1
active: DU-145 prostate 2.86% | K-562 leukemia 5.97% | MALME-3M melanoma -42.7% | MDA-MB-231 breast -13.3% | RXF 393 renal -74.2% | SF-268 CNS -11.5% | SF-295 CNS -48.2% | SF-539 CNS -61.5% | UACC-257 melanoma -33.5% | M14 melanoma -45.5%

Cc1cc(C(=O)NOCCO)c(Nc2ccc(I)cc2F)n(C)c1=O
active: MALME-3M melanoma -4.71% | UACC-257 melanoma -19.6% | M14 melanoma 7.71%
inactive: DU-145 prostate 69.8% | K-562 leukemia 34.2% | MDA-MB-231 breast 40.7% | RXF 393 renal 27.3% | SF-268 CNS 78.9% | SF-295 CNS 84% | SF-539 CNS 60.8%

Cc1cccc(Cl)c1NC(=O)c1cnc(Nc2cc(N3CCOCC3)cc(N3CCOCC3)c2)s1
inactive: MALME-3M melanoma 61.3% | MDA-MB-231 breast 20.5% | SF-268 CNS 34% | SF-295 CNS 34% | UACC-257 melanoma 64.3% | M14 melanoma 35.9%
active: DU-145 prostate 3.54% | K-562 leukemia 5.18% | RXF 393 renal -30% | SF-539 CNS 6.88%

O=C1C=CC2(NN=C(c3ccccc3)N2c2ccc(Cl)cc2)c2cccc(O)c21 (stereo not given)
active: UACC-257 melanoma 5.85%
inactive: DU-145 prostate 51.9% | K-562 leukemia 25.5% | MALME-3M melanoma 38.8% | MDA-MB-231 breast 77.4% | RXF 393 renal 119% | SF-268 CNS 57.3% | SF-295 CNS 27.8% | SF-539 CNS 26.6% | M14 melanoma 28.9%

Cc1ncc(-c2ccnc(Nc3ccc(S(C)(=O)=O)cc3)n2)n1C(C)C
active: DU-145 prostate 4.62% | K-562 leukemia 3.66% | MALME-3M melanoma -47.7% | MDA-MB-231 breast -8.39% | RXF 393 renal -50.9% | SF-268 CNS 3.67% | SF-295 CNS -0.591% | SF-539 CNS -65.4% | UACC-257 melanoma -28.3% | M14 melanoma -74.5%

CNC(=O)c1nn(C)c2c1C(C)(C)Cc1cnc(Nc3ccc(N4CCN(C)CC4)cc3)nc1-2
active: K-562 leukemia 5.4% | MALME-3M melanoma -8.73% | RXF 393 renal -48.2% | SF-268 CNS 7.96% | SF-539 CNS -28.6% | UACC-257 melanoma -14.8%
inactive: DU-145 prostate 15.5% | MDA-MB-231 breast 14.7% | SF-295 CNS 15.3% | M14 melanoma 12.5%

COc1cc2c(c(OC)c1)C1c3ccccc3NC(=O)N1CC2 (stereo not given)
inactive: DU-145 prostate 13.2% | K-562 leukemia 12.5% | MALME-3M melanoma 28.5% | MDA-MB-231 breast 32.2% | SF-268 CNS 48.2% | SF-295 CNS 13.2% | UACC-257 melanoma 56.4%
active: RXF 393 renal 9.03% | SF-539 CNS -9.57% | M14 melanoma -18.6%

CC/C(=C(\c1ccc(OCCN2CCCCCCC2)cc1)c1ccc(OC(=O)C2CCCCC2)cc1)c1ccc(Cl)cc1
inactive: DU-145 prostate 108% | K-562 leukemia 84.8% | MALME-3M melanoma 94.1% | MDA-MB-231 breast 93.3% | RXF 393 renal 110% | SF-268 CNS 94.7% | SF-295 CNS 104% | SF-539 CNS 102% | UACC-257 melanoma 87.3% | M14 melanoma 91.1%

Cc1ccc(NC(=O)Nc2ccc(Nc3ncnc4sc5c(c34)CCOC5)cc2)cc1Cl
inactive: DU-145 prostate 114% | K-562 leukemia 108% | MALME-3M melanoma 98.2% | MDA-MB-231 breast 88.5% | RXF 393 renal 95.5% | SF-268 CNS 103% | SF-295 CNS 96% | SF-539 CNS 84.4% | UACC-257 melanoma 88.8% | M14 melanoma 99.1%

CN[C@@H]1C[C@H]2O[C@@](C)([C@@H]1OC)n1c3ccccc3c3c4c(c5c6ccccc6n2c5c31)C(=O)N[C@H]4O
active: DU-145 prostate 3.62% | K-562 leukemia -15.6% | MALME-3M melanoma -81.2% | MDA-MB-231 breast -48.5% | RXF 393 renal -94.3% | SF-268 CNS -66.5% | SF-295 CNS -75.8% | SF-539 CNS -88.4% | UACC-257 melanoma -88.4% | M14 melanoma -56.6%
